# From PubChem BioAssay AID1159580 (chemical genetic matrix, 2015)
# Screen size: about 5,500 compounds; about 2,000 (36%) were called active. Another 18% or so got no clear call; they are omitted. Some of the results follow. A number with no mark means an inactive call. No stated cut-off is given here; in the data, active means normalized growth mostly below about 0.91 (no sharp cut-off); inconclusive means no clear call, values can overlap the other calls; inactive means mostly above about 0.92.
# Assay: chemical genetic growth profiling, strain panel (AID 1159580);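 further: tested at 20 µM; growth read once vehicle control cultures reached saturation at 30 °C; 1 = growth at the plate median or of vehicle wells; lower values mean less growth of the strain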
# Settings: growth OD
# [1] = S. cerevisiae deletion strains, locus YAL013W, strain DEP1, hits give low values
# [2] = S. cerevisiae deletion strains, locus YBR229C, strain ROT2, hits give low values
# [3] = S. cerevisiae deletion strains, locus YDL101C, strain DUN1, hits give low values
# [4] = S. cerevisiae deletion strains, locus YDR150W, strain NUM1, hits give low values
# [5] = S. cerevisiae deletion strains, locus YEL061C, strain CIN8, hits give low values
# [6] = S. cerevisiae deletion strains, locus YGR078C, strain PAC10, hits give low values
# [7] = S. cerevisiae deletion strains, locus YHR030C, strain SLT2, hits give low values
# [8] = S. cerevisiae deletion strains, locus YHR087W, strain rtc3, hits give low values
# [9] = S. cerevisiae deletion strains, locus YJR043C, strain POL32, hits give low values
# [10] = S. cerevisiae deletion strains, locus YJR075W, strain HOC1, hits give low values
# [11] = S. cerevisiae deletion strains, locus YKL190W, strain CNB1, hits give low values
# [12] = S. cerevisiae deletion strains, locus YLR039C, strain RIC1, hits give low values
# [13] = S. cerevisiae deletion strains, locus YLR058C, strain SHM2 (second series), hits give low values
# [14] = S. cerevisiae deletion strains, locus YLR085C, strain ARP6, hits give low values
# [15] = S. cerevisiae deletion strains, locus YLR262C, strain YPT6, hits give low values
# [16] = S. cerevisiae deletion strains, locus YML094W, strain GIM5, hits give low values
# [17] = S. cerevisiae deletion strains, locus YMR219W, strain ESC1, hits give low values
# [18] = S. cerevisiae deletion strains, locus YMR263W, strain SAP30, hits give low values
# [19] = S. cerevisiae deletion strains, locus YMR307W, strain GAS1, hits give low values
# [20] = S. cerevisiae deletion strains, locus YNL128W, strain TEP1, hits give low values
# [21] = S. cerevisiae deletion strains, locus YNL153C, strain GIM3, hits give low values
# [22] = S. cerevisiae deletion strains, locus YNL298W, strain CLA4 (second series), hits give low values
# [23] = S. cerevisiae deletion strains, locus YNL322C, strain KRE1, hits give low values
# [24] = S. cerevisiae deletion strains, locus YNR030W, strain Alg12, hits give low values
# [25] = S. cerevisiae deletion strains, locus YPL055C, strain LGE1, hits give low values
# [26] = S. cerevisiae deletion strains, locus YPL241C, strain CIN2, hits give low values
# [27] = S. cerevisiae deletion strains, locus YPR135W, strain CTF4, hits give low values
smiles,measurement,setting,value
COc1cccc(C(=O)N/N=C(/C)c2ccccc2O)c1,normalized growth,[1],0.975
same,normalized growth,[2],0.961
same,normalized growth,"S. cerevisiae deletion strains, locus YCL061C, strain MRC1, hits give low values",0.915
same,normalized growth,[3],0.93
same,normalized growth,[4],0.92
same,normalized growth,[5],0.982
same,normalized growth,[6],0.955
same,normalized growth,[7],0.466 (active)
same,normalized growth,[8],0.981
same,normalized growth,[9],0.958
same,normalized growth,[10],0.969
same,normalized growth,[11],0.802 (active)
same,normalized growth,[12],0.618 (active)
same,normalized growth,[13],0.994
same,normalized growth,[14],0.395 (active)
same,normalized growth,[15],0.625 (active)
same,normalized growth,[16],0.817 (active)
same,normalized growth,[17],0.987
same,normalized growth,[18],0.969
same,normalized growth,[19],0.537 (active)
same,normalized growth,[20],0.871 (active)
same,normalized growth,[21],0.973
same,normalized growth,[22],0.805 (active)
same,normalized growth,[23],0.985
same,normalized growth,[24],0.759 (active)
same,normalized growth,[25],0.991
same,normalized growth,[26],0.791 (active)
same,normalized growth,[27],0.592 (active)
same,normalized growth,"S. cerevisiae strains, strain wild type, hits give low values",0.777 (active)
Cc1cccc(C(=O)c2ccccc2C(=O)O)c1,normalized growth,[1],1.01
same,normalized growth,[2],1.02
same,normalized growth,[3],1
same,normalized growth,[4],0.905
same,normalized growth,[5],1.01
same,normalized growth,[6],0.997
same,normalized growth,[7],1.06
same,normalized growth,[8],1.01
same,normalized growth,"S. cerevisiae deletion strains, locus YJL187C, strain SWE1, hits give low values",0.998
same,normalized growth,[9],1.02
same,normalized growth,[10],1
same,normalized growth,[11],0.997
same,normalized growth,[12],0.986
same,normalized growth,[13],1.01
same,normalized growth,[14],1.03
same,normalized growth,[15],0.984
same,normalized growth,[16],1.01
same,normalized growth,[17],1.01
same,normalized growth,[18],0.991
same,normalized growth,[20],1.01
same,normalized growth,[21],1.02
same,normalized growth,[22],1.04
same,normalized growth,[23],0.993
same,normalized growth,[24],1.01
same,normalized growth,[25],1.02
same,normalized growth,[26],1.01
same,normalized growth,[27],1.02
COc1cccc(C(=O)NCCN2CCN(c3ccc(Cl)cc3)CC2)c1,normalized growth,"S. cerevisiae deletion strains, locus YAL040C, strain CLN3, hits give low values",0.992
same,normalized growth,[4],1.01
same,normalized growth,"S. cerevisiae deletion strains, locus YDR363W, strain ESC2, hits give low values",1.01
same,normalized growth,"S. cerevisiae deletion strains, locus YER002W, strain NOP16, hits give low values",1.02
same,normalized growth,[6],1.01
same,normalized growth,"S. cerevisiae deletion strains, locus YGR229C, strain SMI1, hits give low values",1
same,normalized growth,[19],1.01
same,normalized growth,[21],1.01
same,normalized growth,"S. cerevisiae deletion strains, locus YNL175C, strain NOP13, hits give low values",1.03
same,normalized growth,"S. cerevisiae deletion strains, locus YNL197C, strain WHI3, hits give low values",1.01
same,normalized growth,"S. cerevisiae deletion strains, locus YNL224C, strain SQS1, hits give low values",1.03
same,normalized growth,"S. cerevisiae deletion strains, locus YOR083W, strain WHI5 (second series), hits give low values",1.03
same,normalized growth,[26],1.01
C/C(=N/NC(=O)c1ccc(C(C)(C)C)cc1)c1ccccc1O,normalized growth,"S. cerevisiae deletion strains, locus YAR019C, strain CDC15, hits give low values",0.985
same,normalized growth,"S. cerevisiae deletion strains, locus YBL105C, strain PKC1, hits give low values",0.979
same,normalized growth,"S. cerevisiae deletion strains, locus YBR135W, strain CKS1, hits give low values",0.969
same,normalized growth,"S. cerevisiae deletion strains, locus YBR136W, strain MEC1, hits give low values",0.979
same,normalized growth,"S. cerevisiae deletion strains, locus YBR160W, strain CDC28, hits give low values",0.98
same,normalized growth,"S. cerevisiae deletion strains, locus YDL017W, strain CDC7, hits give low values",0.979
same,normalized growth,"S. cerevisiae deletion strains, locus YDL028C, strain MPS1, hits give low values",0.974
same,normalized growth,[3],0.963
same,normalized growth,"S. cerevisiae deletion strains, locus YDL108W, strain KIN28, hits give low values",0.972
same,normalized growth,"S. cerevisiae deletion strains, locus YDL132W, strain cdc53, hits give low values",0.98
same,normalized growth,"S. cerevisiae deletion strains, locus YDL214C, strain PRR2, hits give low values",0.976
same,normalized growth,"S. cerevisiae deletion strains, locus YDR052C, strain DBF4, hits give low values",0.979
same,normalized growth,"S. cerevisiae deletion strains, locus YDR054C, strain cdc34, hits give low values",0.978
same,normalized growth,"S. cerevisiae deletion strains, locus YDR226W, strain ADK1, hits give low values",0.971
same,normalized growth,"S. cerevisiae deletion strains, locus YDR477W, strain SNF1, hits give low values",0.985
same,normalized growth,"S. cerevisiae deletion strains, locus YER123W, strain YCK3, hits give low values",0.97
same,normalized growth,"S. cerevisiae deletion strains, locus YER133W, strain GLC7, hits give low values",0.979
same,normalized growth,"S. cerevisiae deletion strains, locus YFL009W, strain cdc4, hits give low values",0.977
same,normalized growth,"S. cerevisiae deletion strains, locus YFL029C, strain CAK1, hits give low values",0.974
same,normalized growth,"S. cerevisiae deletion strains, locus YFR003C, strain YPI1, hits give low values",0.979
same,normalized growth,"S. cerevisiae deletion strains, locus YFR019W, strain FAB1, hits give low values",1.01
same,normalized growth,"S. cerevisiae deletion strains, locus YFR028C, strain CDC14, hits give low values",0.981
same,normalized growth,"S. cerevisiae deletion strains, locus YGR040W, strain KSS1, hits give low values",0.994
same,normalized growth,"S. cerevisiae deletion strains, locus YGR052W, strain FMP48, hits give low values",1
same,normalized growth,"S. cerevisiae deletion strains, locus YGR092W, strain DBF2, hits give low values",0.934
same,normalized growth,[7],0.876
same,normalized growth,"S. cerevisiae deletion strains, locus YHR079C, strain IRE1, hits give low values",0.952
same,normalized growth,"S. cerevisiae deletion strains, locus YHR082C, strain KSP1, hits give low values",1.07
same,normalized growth,"S. cerevisiae deletion strains, locus YHR205W, strain SCH9, hits give low values",0.995
same,normalized growth,"S. cerevisiae deletion strains, locus YIL147C, strain SLN1, hits give low values",0.976
same,normalized growth,"S. cerevisiae deletion strains, locus YJL095W, strain BCK1, hits give low values",0.972
same,normalized growth,"S. cerevisiae deletion strains, locus YJL128C, strain PBS2, hits give low values",0.939
same,normalized growth,"S. cerevisiae deletion strains, locus YJL157C, strain FAR1, hits give low values",0.981
same,normalized growth,"S. cerevisiae deletion strains, locus YJR016C, strain ILV3, hits give low values",0.987
same,normalized growth,"S. cerevisiae deletion strains, locus YJR066W, strain TOR1 (second series), hits give low values",0.969
same,normalized growth,"S. cerevisiae deletion strains, locus YJR066W, strain TOR1, hits give low values",1.05
same,normalized growth,"S. cerevisiae deletion strains, locus YKL048C, strain ELM1, hits give low values",0.985
same,normalized growth,"S. cerevisiae deletion strains, locus YKL067W, strain YNK1, hits give low values",0.966
same,normalized growth,"S. cerevisiae deletion strains, locus YKL101W, strain HSL1, hits give low values",0.987
same,normalized growth,"S. cerevisiae deletion strains, locus YKL193C, strain SDS22, hits give low values",0.988
same,normalized growth,"S. cerevisiae deletion strains, locus YKL203C, strain TOR2, hits give low values",1.01
same,normalized growth,"S. cerevisiae deletion strains, locus YLR113W, strain HOG1, hits give low values",0.779 (active)
same,normalized growth,"S. cerevisiae deletion strains, locus YLR133W, strain CKI1, hits give low values",0.988
same,normalized growth,"S. cerevisiae deletion strains, locus YLR403W, strain SFP1, hits give low values",1
same,normalized growth,"S. cerevisiae deletion strains, locus YML070W, strain DAK1, hits give low values",0.964
same,normalized growth,"S. cerevisiae deletion strains, locus YMR001C, strain CDC5, hits give low values",0.978
same,normalized growth,"S. cerevisiae deletion strains, locus YMR205C, strain PFK2 (second series), hits give low values",0.981
same,normalized growth,"S. cerevisiae deletion strains, locus YMR277W, strain FCP1, hits give low values",0.98
same,normalized growth,"S. cerevisiae deletion strains, locus YNL006W, strain LST8, hits give low values",0.976
same,normalized growth,"S. cerevisiae deletion strains, locus YNL020C, strain ARK1, hits give low values",1.01
same,normalized growth,"S. cerevisiae deletion strains, locus YNL161W, strain CBK1, hits give low values",0.983
same,normalized growth,"S. cerevisiae deletion strains, locus YNL183C, strain NPR1, hits give low values",1.01
same,normalized growth,"S. cerevisiae deletion strains, locus YNL207W, strain RIO2, hits give low values",0.969
same,normalized growth,"S. cerevisiae deletion strains, locus YNL222W, strain SSU72, hits give low values",0.976
same,normalized growth,"S. cerevisiae deletion strains, locus YNL307C, strain MCK1 (second series), hits give low values",1.01
same,normalized growth,"S. cerevisiae deletion strains, locus YOL078W, strain AVO1, hits give low values",0.986
same,normalized growth,"S. cerevisiae deletion strains, locus YOL136C, strain PFK27, hits give low values",0.977
same,normalized growth,"S. cerevisiae deletion strains, locus YOR061W, strain CKA2, hits give low values",0.995
same,normalized growth,"S. cerevisiae deletion strains, locus YOR119C, strain RIO1, hits give low values",1.05
same,normalized growth,"S. cerevisiae deletion strains, locus YOR231W, strain MKK1, hits give low values",0.952
same,normalized growth,"S. cerevisiae deletion strains, locus YOR329C, strain SCD5, hits give low values",0.975
same,normalized growth,"S. cerevisiae deletion strains, locus YPL031C, strain PHO85, hits give low values",0.979
same,normalized growth,"S. cerevisiae deletion strains, locus YPL153C, strain RAD53, hits give low values",0.981
same,normalized growth,"S. cerevisiae deletion strains, locus YPL204W, strain HRR25, hits give low values",0.967
same,normalized growth,"S. cerevisiae deletion strains, locus YPL209C, strain IPL1, hits give low values",0.977
same,normalized growth,"S. cerevisiae deletion strains, locus YPL256C, strain CLN2, hits give low values",0.808 (active)
same,normalized growth,"S. cerevisiae deletion strains, locus YPR025C, strain CCL1, hits give low values",0.971
same,normalized growth,"S. cerevisiae deletion strains, locus YPR106W, strain ISR1, hits give low values",0.986
same,normalized growth,"S. cerevisiae deletion strains, locus YPR111W, strain DBF20, hits give low values",0.972
same,normalized growth,"S. cerevisiae deletion strains, strain NNK1, hits give low values",0.966
same,normalized growth,"S. cerevisiae deletion strains, strain TSCII, hits give low values",0.981
